This excerpt belongs to a sample that is enriched for hits.
Pf Dd2 growth: blocks in vitro growth of P. falciparum Dd2; P. falciparum Dd2 growth, SYBR Green, 72 h; Potency, µM (titrated, usually from 28.9 µM), without a hit: top-dose activity, negative = inhibition, actives largely listed as inhibitors; 4.3% of 120,000 active; AID 1347417; active = well fitted inhibition curve with a large enough effect;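 note: plate controls were DMSO vehicle for no effect and reference drug for full effect; nearly all actives have a fitted effect of over 65% in size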
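Infected erythrocytes (Dd2, 0.3% parasitemia, 2.5% hematocrit final) are added to compound in RPMI-1640/Albumax II medium, grown 72 h at 37C in low oxygen, then lysed with saponin/Triton-X containing SYBR Green and read by fluorescence.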
Numbers without * were called inactive; i = inactive; [ ] = dose if it differs, or a comment. Potency is the fitted concentration of half-maximal effect.

SMILES	Pf Dd2 growth
Cc1ccc(CN2CCC(CNC(=O)Nc3ccc(Cl)cc3)C2)cc1 (stereo not given)	i
COc1ccc(-n2nc(C(=O)Nc3cccc(C)n3)c3c4ccccc4n(C)c3c2=O)cc1	i
O=C(c1ccc(Cl)cc1)N1CCN2C(=O)N(C3CCOCC3)C[C@H]2C1	-22.4%[44.1 µM]
CCOc1ccc(NC(=O)Cn2nc(Cc3ccncc3)c3ccccc3c2=O)cc1	-8.1%
COc1ccc(N2Cc3c(NC4CCCC4)ncnc3N(C)CC2=O)cc1	-1.0%
O=C1CO[C@H]2CN(c3ncccn3)C[C@H]2N1CC1CCCCC1	i
COc1ccc(F)cc1S(=O)(=O)NC1CCc2nnc(C)n2CC1 (stereo not given)	33.4%
CC1=C(C(N)=O)C(c2ccccc2F)n2nc(-c3ccc(Cl)cc3)nc2N1 (stereo not given)	-12.9%
CC(C)(C)C(=O)N1CCC2(CC1)OCC(C(=O)NC1CC1)N2C(=O)c1ccc(F)cc1 (stereo not given)	-13.1%
CN1CCOc2c(C(=O)NCCN3CCNC3=O)cc(-c3cccnc3)cc21	-16.4%[44.1 µM]
COc1ccc(C(=O)N2Cc3ccccc3CC23CCCN(C(=O)CN)C3)cc1 (stereo not given)	-18.3%
CN(Cc1cccc(CCN)c1)Cc1cccc2ncccc12	7.08µM*
CC(C)NC(=O)c1ccc(CN2C(=O)NC3(CCS(=O)(=O)CC3)C2=O)cc1	-9.2%
CCc1nc2c(c(-c3ccc(O)cc3)n1)CCN(Cc1ccncc1)CC2	i
CC(=O)N1CCN(C(=O)CSCC(=O)O)C[C@H]1C(=O)N[C@H]1CCCNC1=O	24.0%[44.1 µM]
Cc1ccc(C)c(N2CCN(C(=O)c3cnn(C(C)(C)C)c3C3CCN(C(=O)OC(C)(C)C)CC3)CC2)c1	8.91µM*
CN1c2cc(C(=O)Nc3cc(F)cc(F)c3)ccc2C(=O)N2CCCCCC21 (stereo not given)	4.47µM*
COc1ccc(C2(C(=O)N3CCC(N4CC5CC(C4)[C@H]4CCCC(=O)N4C5)CC3)CC2)cc1 (stereo not given in full)	-10.2%
COc1cccc2sc(=NC(=O)c3ccc(S(=O)(=O)N4CCCCC4)cc3)n(C)c12	0.8%
Cc1ccc(C(=O)NC2CCN(c3ccc(F)cc3)C2=O)cc1C (stereo not given)	-18.6%
CCOc1ccc(C(=O)NCCn2cc(SCC(=O)Nc3ccccc3)c3ccccc32)cc1	4.47µM*
Cc1ccc(C)c(Nc2nn3c(=O)c4ccc(C(=O)NCc5ccccc5)cc4nc3s2)c1	-10.5%
Cc1noc(C)c1C(=O)NC1CCCc2c1[nH]c1c(Cl)cccc21 (stereo not given)	-8.5%
O=C(O)CCC(=O)N1CCCC2(Cc3ccccc3N(C(=O)c3ccc(Cl)cc3)C2)C1 (stereo not given)	i
Cc1ccc(CN2CCC(CNc3nccc(-c4ccccn4)n3)CC2)o1	i
SMILES	Pf Dd2 growth
Cc1ccc2cc(CCC(=O)NCCCN(C)C)c(=O)[nH]c2c1	84.9%
CCC(=O)N1CCc2cc(Br)cc(S(=O)(=O)N3CCCC(C(=O)Nc4cccc(F)c4)C3)c21 (stereo not given)	3.55µM*
Cc1cc(F)ccc1C(=O)N1CCn2nc(Cc3ccccc3)cc2C1	-0.7%
Cc1ccc(C(=O)N2CCC3(CC2)C(C(=O)O)CC(=O)N3C)s1 (stereo not given)	7.3%
CCCCN(CCCC)CCNC(=O)c1cn(CC)c2ccc(S(=O)(=O)N(C)C3CCCCC3)cc2c1=O	-17.8%
Fc1cccc(CN2CCCC3(CCN(c4cnccn4)C3)C2)c1F (stereo not given)	-4.0%
COCC(=O)N1CCCN(C(=O)C2CC2)c2ccccc21	10.0%
O=c1c2nc(-c3ccc(O)c(F)c3)ccc2ncn1-c1ccc(F)cc1F	-25.9%[44.1 µM]
CN1C[C@H](O)C[C@H]1c1nnc2n1CCN(C(=O)CC1CCCCC1)CC2	6.0%
CCc1ccc(Oc2c(C(F)(F)F)oc3c(CN4CCN(CC)CC4)c(O)ccc3c2=O)cc1	0.1µM*
COCCN1C(=O)CO[C@H]2CN(C3CCN(C(C)=O)CC3)C[C@H]21	-10.8%[44.1 µM]
Cc1ccc(NC(=O)CCS(=O)(=O)c2cc(Br)cc3c2N(C(=O)C2CC2)CC3)cc1	1µM*
CCc1ccc2oc(C(=O)NCC(c3ccc(OC)cc3)N3CCCCC3)c(C)c2c1 (stereo not given)	10µM*
Cc1ccc(C(=O)NC2CC(C)(C)Cc3nc(N4CCOCC4)ncc32)cn1 (stereo not given)	-3.7%
Cc1cccc(N(C)c2nc3ccc(C)cc3n3cnnc23)c1	11.3%
O=S(=O)(c1ccccc1)c1nc(-c2cccs2)oc1SCc1ccc(F)cc1	3.1%
CCCc1ccc(S(=O)(=O)N2CCN(C3CCN(CCC(C)C)C3=O)CC2)cc1 (stereo not given)	5.62µM*
CC(C)n1cccc1C(=O)N1CC[C@H](N2CCN(C)CC2)[C@H](CCC(=O)O)C1	9.3%
CN1C[C@@H](NC(=O)Nc2ccccc2)C[C@H]1c1nc(-c2cnccn2)no1	38.1%[44.1 µM]
CCCNC(=O)C1C(c2cccc(NC(=O)c3ccc(C)cc3)c2)OC(=O)N1Cc1ccc(C)cc1 (stereo not given)	-10.6%
C[C@@H]1CN(c2ccc(C#N)cn2)C[C@@]1(O)C1CC1	-7.2%
CCC1=C(C(=O)OC)C(c2ccccc2)N2C(CC(=O)NCc3cccc(F)c3)=CSC2=N1 (stereo not given)	3.98µM*
Cc1noc(-c2ccccc2OC2CCN(S(C)(=O)=O)C2)n1 (stereo not given)	1.0%
Cc1ccc(OCC(=O)N2CCN(CCc3ccncc3)CC2)cc1C	10µM*
COc1cccc(CC(=O)N2CCC3(CC2)CC(Cc2nc(-c4ccncc4)no2)CCO3)c1 (stereo not given)	i
SMILES	Pf Dd2 growth
CN(C)S(=O)(=O)N1CCC2(CCCN(Cc3ccc(F)c(F)c3)C2=O)C1 (stereo not given)	-10.5%
C=CCNC(=O)C[C@@H]1CCN(C(=O)CCCCC)C[C@@H]1CC	-28.8%[44.1 µM]
CC(C)CCN1C[C@@H]2C(=O)N(CCc3ccccc3)C(=O)[C@@H]2C1	8.91µM*
O=C(Cc1ccccc1)N1CCOC2(CCN(C(=O)c3ccccc3)CC2)C1	13.5%
COc1ccc2c(CNCc3cccs3)c(C(=O)O)n(Cc3ccccc3)c2c1	-17.6%
O=C(Cc1ccccc1Cl)NC1CCN(c2cc(C(F)(F)F)ncn2)CC1	178.6%
COc1ccc(CNC(=O)C(C)n2ccc3cc(S(=O)(=O)N4CCCC4)ccc32)cc1OC (stereo not given)	i
O=C(NC[C@H]1OC[C@@H](NC2CCC2)[C@@H]1O)C1CCCC1	i
COCC(=O)N[C@H]1C[C@@H](CO)N(Cc2ccsc2)C1	-0.8%
Cc1cc(NC(=O)CCc2nc3cccnc3n2Cc2cccs2)ccc1Br	84.9%[5.79 µM]
CCc1cccc(NC(=O)c2ccc3c(c2)N(CC)C2CCCCN2C3=O)c1 (stereo not given)	4.47µM*
CCOc1cc(C(=O)Nc2ccc3nc(N4CCN(C)CC4)cc(C)c3c2)cc(OCC)c1OCC	3.16µM*
O=C(C1CCC1)N1CCC(Cc2nc(C3CCOCC3)no2)CC1	23.8%
CCOc1ccc(NC(=O)C2CCN(C(=O)N3CC(C)Oc4ccc(Cl)cc43)CC2)cc1 (stereo not given)	12.6µM*
Cc1cccc(NC(=O)C2CCN(C(=O)c3ncn4c3COC(c3ccccc3)C4)CC2)c1 (stereo not given)	i
O=C(NCc1ccccn1)C1CCCN(C2CCN(S(=O)(=O)C3CC3)CC2)C1 (stereo not given)	9.5%
COc1cc(NC(=O)CN2C(=O)NC3(CCOCC3)C2=O)cc(OC)c1	i
COCCn1nc2n(c1=O)CCN(Cc1ccc(Br)s1)CC2	18.1%

Source: PubChem BioAssay
